These results are taken from ChEMBL document CHEMBL3988442, “University of Dundee, Small-Polar-MMV Screening Library” (2021).

Test [1] addresses T1, Aspartate--tRNA(Asp/Asn) ligase (Mycobacterium tuberculosis (strain ATCC 25618 / H37Rv)) (UniProt P9WFW3).
T1 sequence (whole entry): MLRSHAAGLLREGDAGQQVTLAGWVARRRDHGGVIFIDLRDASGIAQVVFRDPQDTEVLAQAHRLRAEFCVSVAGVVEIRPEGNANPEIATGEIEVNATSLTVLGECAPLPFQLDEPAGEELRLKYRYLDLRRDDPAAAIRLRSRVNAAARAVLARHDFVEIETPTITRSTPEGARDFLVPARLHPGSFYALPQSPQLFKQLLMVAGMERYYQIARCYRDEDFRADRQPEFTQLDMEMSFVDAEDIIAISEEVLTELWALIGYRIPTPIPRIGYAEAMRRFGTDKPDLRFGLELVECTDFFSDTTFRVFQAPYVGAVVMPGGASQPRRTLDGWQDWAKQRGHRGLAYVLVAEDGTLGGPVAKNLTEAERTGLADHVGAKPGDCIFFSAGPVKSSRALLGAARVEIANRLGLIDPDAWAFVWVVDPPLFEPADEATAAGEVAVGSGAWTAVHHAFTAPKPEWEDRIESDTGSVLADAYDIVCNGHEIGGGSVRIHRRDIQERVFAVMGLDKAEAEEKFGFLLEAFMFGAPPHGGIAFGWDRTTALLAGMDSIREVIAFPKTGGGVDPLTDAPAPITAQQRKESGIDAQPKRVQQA
Kind of test: Assay for Asp RNA synthetase-1 from Mycobacterium tuberculosis. In kind it is functional. Details: scale not given: direction of the effect not stated beside the values. Particulars: 30 µM.

Test [2] concerns the target Shiga toxin 2 (Escherichia coli O157:H7) (UniProt P09385+P09386). Kind of test: E. coli 0.157:H7 Shiga Toxin SOP - stx2 screening assay. In kind it is functional. Details: scale not given: direction of the effect not stated beside the values. Particulars: 30 µM.

Take `Cc1cc(-c2nnn(CCNS(C)(=O)=O)n2)ccc1F`: the results for the Percent Effect in test [1] and in test [2] were -2.07% and -10.6%, respectively.

`Cc1cc(N2CCC(NC(=O)C3CC3)CC2)nc(-c2ccncc2)n1`: the Percent Effect is 0.463% in test [1] and -21.4% in test [2].

Turning to `CC(C)N1CCC(CNCc2c[nH]nc2C(C)(C)C)C1` (configuration not stated), the Percent Effect came to 7.32% in test [1] and 11.2% in test [2].

Consider `CC(C)CC(=O)N1CCCn2cnc(CN3CCCC3=O)c2C1`, for which the values for the Percent Effect in test [1] and in test [2] were -3.68% and -15.8%, respectively.

On to `O=c1cccnn1CC1CN(Cc2ccsc2)Cc2nccn2C1` (configuration not stated), for which the values for the Percent Effect in test [1] and in test [2] were 7.43% and 5.53%, respectively.

For the molecule `Cc1cccc(CNCc2c(C)nn(C)c2N2CCOCC2)n1`, the Percent Effect in test [1] was 3.77%; in test [2] it was -0.864%.

Take `CCC(=O)Nc1ccc2c(c1)CN(C(=O)c1ccco1)CC2`: the Percent Effect in test [1] is -3.28%; in test [2], -43.9%.

Consider `CCC(C)NC(=O)Cc1c(C)nc2c(c1C)c(=O)[nH]n2C` (configuration not stated), for which the Percent Effect in test [1] is 5.44%; in test [2], -28.6%.

Take `Cc1ccc(C(=O)NC2CCN(Cc3noc(CC(C)C)n3)CC2)s1`: the Percent Effect in test [1] is 7.55%; in test [2] it was -63.2%.

Take `CN(Cc1ccsc1)C(=O)CS(=O)(=O)Cc1ccc(Cl)c(Cl)c1`: the Percent Effect was 3.95% in test [1] and 41.2% in test [2].

`CC(CNc1cncc(-n2cccn2)n1)N(C)c1ccccc1` (configuration not stated): the Percent Effect in test [1] turned out to be 2.34%; in test [2], 7.51%.

On to `Cc1ccc(NC(=O)N(C)Cc2cnn(C)c2)cc1OCC(F)F`, for which the results for the Percent Effect in test [1] and in test [2] were 5.84% and -4.22%, respectively.

Consider `O=C(NCc1ccccc1F)N1CCC(C2OCCO2)CC1`, for which the figures for the Percent Effect in test [1] and in test [2] were -2.61% and -12.8%, respectively.

With `COCCn1cc2c(n1)C(CNCc1ccc(F)cc1)OCC2` (configuration not stated), the Percent Effect was 1.2% in test [1] and -6.53% in test [2].

Turning to `COCCN1CCCC1c1nccnc1Nc1nc(C)cs1` (configuration not stated), the values for the Percent Effect in test [1] and in test [2] were -3.52% and 0.955%, respectively.

`CC1c2ncc(CN3CCN(C)CC3)n2CCN1CC1CC1` (configuration not stated): the results for the Percent Effect in test [1] and in test [2] were 0.815% and -23.1%, respectively.

On to `CCc1cnc(N2C[C@H]3C[C@H](C(=O)N(C)C)[C@@H](C2)O3)nc1`, for which the Percent Effect was -1.86% in test [1] and -0.162% in test [2].

Consider `CC(C)N1CCC(N2CCN(C3CCC3)CC2CCO)CC1` (configuration not stated), for which the values for the Percent Effect in test [1] and in test [2] were -3.4% and -0.0599%, respectively.

On to `CCOCC1CN(C(=O)c2cccn2C)Cc2cnn(CC3CC3)c21` (configuration not stated), for which the Percent Effect in test [1] is 5.55%; in test [2] it was -5.56%.

For the molecule `CCOCCCn1c(NC(=O)c2cnn(C)c2)nc2ccccc21`, the Percent Effect in test [1] is -2.49%; in test [2], 22.6%.

Take `O=C1N(CCCc2ccccc2)CCCC1(O)CNCc1ccccc1` (configuration not stated): the Percent Effect in test [1] was 4.53%; in test [2], -10.3%.

As to `CCN(CC)CCNc1ncc(-c2cc(C)no2)c(-c2ccoc2C)n1`, the Percent Effect in test [1] worked out at 2.28%; in test [2], 7.04%.

With `O=C(O)C1(Cc2cccc(-c3ccc(F)c(F)c3)c2)CCOCC1`, the results for the Percent Effect in test [1] and in test [2] were 4.93% and 7.92%, respectively.

For `CC(=O)N1CCC(c2ccnc(Nc3cncnc3)n2)C1` (configuration not stated), the Percent Effect is -0.956% in test [1] and -11.8% in test [2].

As for `O=C1NCCN1C1CCN(Cc2ccccn2)CC1`, the Percent Effect in test [1] was -1.42%; in test [2], -6.38%.

On to `CC(C)c1nc(C2CCCN(C(=O)c3ccc4nccn4c3)C2)no1` (configuration not stated), for which the values for the Percent Effect in test [1] and in test [2] were 4.61% and 29.2%, respectively.

For the molecule `O[C@H]1[C@H](n2cc(-c3cccnc3)nn2)c2ccccc2C12CCNCC2`, the Percent Effect in test [1] is -2.48%; in test [2] it was 7.64%.

For `Cc1cc(N2CCN(CCO)CC2)nc(-c2ccncc2)n1`, the figures for the Percent Effect in test [1] and in test [2] were 1.26% and -27.4%, respectively.

Turning to `CC(Cn1cccn1)NC(=O)N1CCN(Cc2cccs2)CC1` (configuration not stated), the figures for the Percent Effect in test [1] and in test [2] were -5.57% and -23.7%, respectively.

On to `O=S1(=O)c2ccccc2C2(CCN(Cc3ccccc3)C2)N1CC1CC1` (configuration not stated), for which the Percent Effect in test [1] was -4.07%; in test [2] it was 12.3%.

`Cn1cc(CN2C[C@@H]3CN(Cc4ccoc4)CCO[C@@H]3C2)cn1`: the Percent Effect in test [1] was 3.69%; in test [2], -1.85%.

For `Cc1nc(C2CCCN(C(=O)COCc3ccccc3Cl)C2)no1` (configuration not stated), the Percent Effect in test [1] was found to be 1.96%; in test [2] it was 5.07%.

On to `COc1ccc(-c2noc(C(=O)NCCN3CCCCC3)n2)cc1OC`, for which the values for the Percent Effect in test [1] and in test [2] were -1.25% and -77.4%, respectively.

`COc1ccccc1OCc1cc(C(=O)N2CC(O)C2)n[nH]1`: the Percent Effect in test [1] was determined as 2.09%; in test [2], 1.76%.

As for `CCc1nccn1C1CCCN(C(=O)c2csc(NC(C)=O)n2)C1` (configuration not stated), the Percent Effect in test [1] was -1.64%; in test [2], -11.1%.

Consider `CS(=O)(=O)N1CCCC12CCCN(S(=O)(=O)c1cc(F)cc(F)c1)C2` (configuration not stated), for which the Percent Effect in test [1] is -0.24%; in test [2], 2.89%.

Take `Cn1cc(C(=O)N2CCC(Cc3nccs3)CC2)cn1`: the Percent Effect turned out to be 2.4% in test [1] and 59.9% in test [2].

As to `CCc1nnc2n1CCN(CCS(=O)(=O)c1ccccc1)C2`, the values for the Percent Effect in test [1] and in test [2] were -3.04% and 8.79%, respectively.

Regarding `O=C(CCc1cc2n(n1)CCCN(Cc1ccccc1F)C2)NC1CC1`, the results for the Percent Effect in test [1] and in test [2] were -1.95% and -4.17%, respectively.

Take `Cn1nc(CNC(=O)C2CCCC2)cc1C1CC1`: the figures for the Percent Effect in test [1] and in test [2] were 0.0146% and -25.7%, respectively.

Take `Cc1cccc(NC2CCN(C(=O)Nc3cccc4[nH]ccc34)CC2)n1`: the Percent Effect was -0.4% in test [1] and -50% in test [2].

As to `CC(C)Nc1ncnc2c1CCN(C(=O)c1ccncc1F)CC2`, the Percent Effect in test [1] was -1.6%; in test [2], -6.39%.

As for `CN(Cc1nnc2n1CCC2)C(=O)NCCc1ccc2c(c1)OCO2`, the Percent Effect in test [1] turned out to be 10.3%; in test [2], 19.1%.

In the case of `CC(C)=CCN1CCC(c2nccn2Cc2cscn2)CC1`, the Percent Effect in test [1] was -3.28%; in test [2], 22.8%.

Consider `CCCNC(=O)CNc1ccc(C(=O)N2CCCCC2C)cc1C` (configuration not stated), for which the Percent Effect in test [1] stood at 3.79%; in test [2], 10.6%.

As to `CN(Cc1nc(-c2ccco2)no1)C1CCCN(c2cccnn2)C1` (configuration not stated), the Percent Effect is -3.2% in test [1] and -26.8% in test [2].

Regarding `CCn1cc(CN2CC3CCCN3C[C@H]2C)c(C)n1` (some centres not stated), the figures for the Percent Effect in test [1] and in test [2] were 1.26% and -7.87%, respectively.

Turning to `CCOc1ccccc1OC1CCN(C(=O)c2ccc(=O)[nH]n2)CC1`, the Percent Effect was -5.79% in test [1] and 32.3% in test [2].

As to `CC(=O)NCC(=O)N1CCC2(CC1)CN(c1cccnc1)C(=O)CO2`, the Percent Effect in test [1] is 2.37%; in test [2] it was -4.09%.

`COc1cccc(CCC(=O)N2CCCC(n3cc(C)cn3)C2)c1` (configuration not stated): the Percent Effect is -3.33% in test [1] and 10.7% in test [2].

`COc1cccc(COCC(=O)N2CCCC(c3cc(C)[nH]n3)C2)c1` (configuration not stated): the Percent Effect in test [1] stood at 1.92%; in test [2], 28.3%.
